37 molecules from PubChem BioAssay (Tox21) can be followed below.

Each structure is given as a SMILES string. Records with an inconclusive call do not appear. Unmarked numbers belong to inactive results. Unless noted, calls follow the shape of the dose curve; as a rule, active = well fitted cell-killing curve with a large enough effect in the repeat runs; inconclusive = weak or mixed curves, or effect the other way; inactive = no such curve, though single readings can be large or run the other way.
% is scaled to controls: 0 for no effect and ±100 for the full control effect.

The target of the first experiment is Thyrotropin receptor (Homo sapiens) (UniProt P16473). The experiment in a line: qHTS assay to identify small molecule antagonists of the thyroid stimulating hormone receptor (TSHR) signaling pathway (AID 1259385; calls by dose curve; also: nearly all actives have a fitted effect of over 20% in size). Particulars: TSHR-HEK293 cAMP HTRF, TSH-stimulated antagonist mode; series mostly up to 92.4 µM; activity change, negative = inhibition: at the top concentration. The gist of the method: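 TSHR-HEK293 cells (800/well) plated 18 h, then compounds with Ro20-1724 and TSH at 1.5 ng/mL final, 30 min at room temperature. cAMP quantified by HTRF (cAMP-d2/anti-cAMP-cryptate, 1 h); 15 concentrations in triplicate.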
Sequence of Thyrotropin receptor (Homo sapiens) (P16473 whole entry, looked up): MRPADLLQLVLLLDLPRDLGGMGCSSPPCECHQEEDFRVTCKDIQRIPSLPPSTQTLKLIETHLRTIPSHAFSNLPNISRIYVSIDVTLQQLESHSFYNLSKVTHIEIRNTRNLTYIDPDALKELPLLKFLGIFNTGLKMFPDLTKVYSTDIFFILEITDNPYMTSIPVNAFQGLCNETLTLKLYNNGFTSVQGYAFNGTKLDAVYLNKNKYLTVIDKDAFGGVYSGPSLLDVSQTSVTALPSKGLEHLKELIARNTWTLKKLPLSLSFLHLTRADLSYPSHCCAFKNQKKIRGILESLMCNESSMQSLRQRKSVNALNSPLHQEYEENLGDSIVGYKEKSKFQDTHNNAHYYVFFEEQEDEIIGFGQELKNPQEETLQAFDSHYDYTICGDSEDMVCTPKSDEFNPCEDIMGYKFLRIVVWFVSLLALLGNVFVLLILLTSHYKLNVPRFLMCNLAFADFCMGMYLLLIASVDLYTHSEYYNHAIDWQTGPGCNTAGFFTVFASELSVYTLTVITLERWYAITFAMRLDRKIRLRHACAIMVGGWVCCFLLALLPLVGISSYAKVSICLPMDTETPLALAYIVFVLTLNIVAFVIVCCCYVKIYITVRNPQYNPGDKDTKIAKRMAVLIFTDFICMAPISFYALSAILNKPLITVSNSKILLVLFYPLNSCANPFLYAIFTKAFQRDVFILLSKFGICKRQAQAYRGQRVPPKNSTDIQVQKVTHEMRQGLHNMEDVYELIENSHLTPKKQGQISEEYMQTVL
In general terms: qHTS replaces the single test concentration by a dilution series.
Consider `NS(=O)(=O)c1ccc(NC(=O)CCC(=O)O)cc1`, for which the “activity change, negative = inhibition” value is 1.62% [at 42.5 µM].
The same measure, in the same setting: then `CCCCCCCCSCC`, with 3.17%.
Take `CC(C)N(c1ccccc1)C(C)C`: the “activity change, negative = inhibition” value was 2.36%.
Turning to `CC(C)CC(=O)O`, the “activity change, negative = inhibition” value was 0.307%.
As to `COC(=O)CCCCCCCC(=O)OC`, the “activity change, negative = inhibition” value is -0.257%.
The same measure, in the same setting: then `CN(C)C(=O)CNC(=O)Cc1ccccc1`, with -0.106% [at 42.5 µM].
`C[C@H](N)[C@H](O)c1cccc(O)c1`: the “activity change, negative = inhibition” value was 3.04% [at 42.5 µM].
Take `C[C@H](CCC(=O)O)[C@H]1CC[C@H]2[C@@H]3C(=O)C[C@@H]4CC(=O)CC[C@]4(C)[C@H]3CC(=O)[C@]12C`: the “activity change, negative = inhibition” value was 1.85% [at 42.5 µM].
On the same count and under the same terms, then `CC(=O)/C=C/C1C(C)=CCC(C)C1(C)C` (stereo unspecified), with 10.2%; and `CCCC(=O)C(C)=O`, with -1.98%.
`O=C1CCCC(=O)O1`: the “activity change, negative = inhibition” value was 2.72%.
Still for that read-out and setting: under `CCOC(=O)CC(=O)c1ccccc1` stands -1.18%; under `C[C@@H](O)[C@H]1C(=O)N2C(C(=O)O)=C(SCCN=CN)C[C@H]12`, 1.05% [at 42.5 µM]; under `CC(C)OC(=O)CCCCC(=O)OC(C)C`, 2.63%.
Same read-out and setting: under `CCCCCCCC/C=C\CCCCCCCC(=O)OCCCC` stands 2.54% [at 19 µM].
Consider `O=C(O)c1ccc(Cl)cc1Cl`, for which the “activity change, negative = inhibition” value was -11.5%.
For `CCCCCCCCC1CCC(=O)O1` (stereo unspecified), the “activity change, negative = inhibition” value was 0.0878%.
Turning to `CN1CCN(CC(=O)N2c3ccccc3C(=O)Nc3cccnc32)CC1`, the activity change, negative = inhibition was 0.681% [at 8.39 µM].
For the molecule `O=C(CS(=O)Cc1ccco1)NC/C=C\COc1cc(CN2CCCCC2)ccn1` (stereo unspecified), the “activity change, negative = inhibition” value is 1.07% [at 42.5 µM].
The same measure, in the same setting: then `COc1cc(C(=S)N2CCOCC2)cc(OC)c1OC`, with -1.38% [at 42.5 µM].
The same measure, in the same setting: under `C=C1CC/C=C(\C)CC[C@@H]2[C@@H]1CC2(C)C` stands -1.68%.
Same read-out and setting: under `CC1(C)S[C@@H]2[C@H](N=CN3CCCCCC3)C(=O)N2[C@H]1C(=O)O` stands 0.193% [at 42.5 µM]; under `Nc1ncnc(Nc2ccccc2)n1`, -4.16% [at 42.5 µM]; under `CN(C)c1ccc(C=O)cc1`, 0.262%.
With `CC(N)C(=O)OC(C)(C)Cc1ccc(Cl)cc1` (stereo unspecified), the “activity change, negative = inhibition” value is -9.18% [at 42.5 µM].

Test system in the next experiment: not listed separately
The experiment in a line: qHTS assay to identify small molecule agonists of the estrogen receptor alpha (ER-alpha) signaling pathway in the presence of an antagonist - cell viability counter screen (AID 1259386).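 Also: cells exposed to compounds for 22 h at 37 °C before the viability read; nearly all actives have a fitted effect of over 30% in size.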 The following applies: VM7Luc4E2 viability, CellTiter-Fluor fluorescence, 22 h; series mostly up to 92.4 µM; activity change, negative = cytotoxicity: at the top concentration. The gist of the method:
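VM7Luc4E2, stripped-serum pre-culture 5 d; 24hr plating; +ICI-182,780 10.0nM final; cpds 15 conc, 22hr, 37C/5% CO2; CellTiter-Fluor added at 21hr, fluorescence 1hr later.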
For the molecule `NS(=O)(=O)c1ccc(NC(=O)CCC(=O)O)cc1`, the “activity change, negative = cytotoxicity” value was 5.62% [at 42.5 µM].
Same read-out and setting: then `CCCCCCCCSCC`, with 1.01%.
Still for that read-out and setting: under `CC(C)N(c1ccccc1)C(C)C` stands 1.86%.
Regarding `CC(C)CC(=O)O`, the “activity change, negative = cytotoxicity” value was -0.0396%.
With `C=C(C)C(=O)OCCOP(=O)(O)OCCOC(=O)C(=C)C`, the “activity change, negative = cytotoxicity” value was 4.91%.
Same read-out and setting: then `CC(=O)NCCCCCC(=O)O`, with 0.987% [at 42.5 µM]; and `COC(=O)CCCCCCCC(=O)OC`, with -0.775%; and `CN(C)C(=O)CNC(=O)Cc1ccccc1`, with -3.23% [at 42.5 µM].
Take `C[C@H](N)[C@H](O)c1cccc(O)c1`: the “activity change, negative = cytotoxicity” value is 2.69% [at 42.5 µM].
With `Cc1ccc2c(c1)OCC(=O)CO2`, the “activity change, negative = cytotoxicity” value is 3%.
Still for that read-out and setting: then `C[C@H](CCC(=O)O)[C@H]1CC[C@H]2[C@@H]3C(=O)C[C@@H]4CC(=O)CC[C@]4(C)[C@H]3CC(=O)[C@]12C`, with 0.874% [at 42.5 µM].
Regarding `Cc1ccc(C=O)cc1C`, the “activity change, negative = cytotoxicity” value was -0.32%.
Still for that read-out and setting: under `CCCCCCCCOS(=O)(=O)O` stands 5.97%; under `CC(=O)/C=C/C1C(C)=CCC(C)C1(C)C` (stereo unspecified), -1.02%.
The same measure, in the same setting: then `CCCC(=O)C(C)=O`, with 1.65%.
Still for that read-out and setting: under `O=C1CCCC(=O)O1` stands -0.93%; under `CCOC(=O)CC(=O)c1ccccc1`, 0.656%.
On to `C[C@@H](O)[C@H]1C(=O)N2C(C(=O)O)=C(SCCN=CN)C[C@H]12`, for which the “activity change, negative = cytotoxicity” value is 0.963% [at 42.5 µM].
On the same count and under the same terms, then `CC(C)OC(=O)CCCCC(=O)OC(C)C`, with 0.188%; and `CNS(=O)(=O)CCc1ccc2[nH]cc(C3CCN(C)CC3)c2c1`, with 1.03% [at 42.5 µM]; and `CC(=C(CCOC(=O)C(C)C)SSC(CCOC(=O)C(C)C)=C(C)N(C=O)Cc1cnc(C)nc1N)N(C=O)Cc1cnc(C)nc1N`, with 3.75% [at 42.5 µM].
For the molecule `O=S(=O)(O)c1ccc2cc(O)c(S(=O)(=O)O)cc2c1`, the “activity change, negative = cytotoxicity” value was -1.07%.
On the same count and under the same terms, then `CCCCCCCC/C=C\CCCCCCCC(=O)OCCCC`, with -4.95% [at 19 µM]; and `CCOC(=O)[C@H](CCc1ccccc1)N[C@@H](C)C(=O)N1C(=O)N(C)C[C@H]1C(=O)O`, with 2.28% [at 42.5 µM].
On the same count and under the same terms, then `O=C(O)c1ccc(Cl)cc1Cl`, with 0.243%; and `N#Cc1ccc(C(=O)O)cc1`, with 1.15%.
Still for that read-out and setting: under `CCCCCCCCC1CCC(=O)O1` (stereo unspecified) stands 1.64%.
`CN1CCN(CC(=O)N2c3ccccc3C(=O)Nc3cccnc32)CC1`: the activity change, negative = cytotoxicity is -1.63% [at 8.39 µM].
Same read-out and setting: under `O=C(CS(=O)Cc1ccco1)NC/C=C\COc1cc(CN2CCCCC2)ccn1` (stereo unspecified) stands 2.86% [at 42.5 µM].
For the molecule `COc1cc(C(=S)N2CCOCC2)cc(OC)c1OC`, the “activity change, negative = cytotoxicity” value is 2.64% [at 42.5 µM].
Same read-out and setting: under `C=C1CC/C=C(\C)CC[C@@H]2[C@@H]1CC2(C)C` stands 8.92%.
`CC1(C)S[C@@H]2[C@H](N=CN3CCCCCC3)C(=O)N2[C@H]1C(=O)O`: the “activity change, negative = cytotoxicity” value is -1.13% [at 42.5 µM].
Same read-out and setting: then `Nc1ncnc(Nc2ccccc2)n1`, with 1.6% [at 42.5 µM].
In the case of `CCN1CCc2nc(N)oc2CC1`, the “activity change, negative = cytotoxicity” value is 0.706% [at 42.5 µM].
Still for that read-out and setting: under `CN(C)c1ccc(C=O)cc1` stands 1.31%; under `Cc1cc(Cl)c(C)cc1Cl`, -0.737%.
